# Shown are actives, neighbours in structure and some others; about 3% of the full set was active somewhere.
# TexasRed fluor: counter-screen for TRb-SRC2 inhibitors: fluorescence interference; AID 1479; Potency, µM (top dose mostly 106 µM), without a hit: at the top dose fluorescence change, negative = quenching; 280,000 compounds, 0.29% hits; TRb/SRC2 Texas Red total fluorescence interference; active = well fitted curve in either direction with a large enough effect; inconclusive = small, poorly fitted or top-dose-only effect
#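 Human TRβ ligand-binding domain (0.6 uM) and Texas Red SRC2 peptide (20 nM) in Tris buffer with 1 uM T3 and 5% DMSO were incubated with pinned compound for 5 hr at ambient temperature. Total fluorescence was computed as S + 2P (555/632 nm).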
# Tau fibril FP: tau fibrillization inhibition (FP); P10636; K18 P301L tau heparin fibrillization, Alexa594 FP, 6 h; Potency, µM (highest dose often 57.7 µM), for inactives: at the top dose activity, negative = inhibition, usual class: inhibitors; 280,000 compounds, 0.39% hits; note: nearly all actives have a fitted effect of over 55% in size
# Target sequence (P10636 561-689 P618L limits assumed): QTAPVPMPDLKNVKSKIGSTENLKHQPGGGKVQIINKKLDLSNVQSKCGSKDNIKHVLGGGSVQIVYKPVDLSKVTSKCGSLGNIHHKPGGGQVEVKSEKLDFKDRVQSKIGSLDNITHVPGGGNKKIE
#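 Steps: dispense K18 P301L tau (15 uM plus 0.24 uM Alexa 594 tracer, final) in pH 7 sodium acetate; add compound; add heparin (20 uM final); incubate 6 hr, 37 C; add ThT (30 uM final); after 1 hr ambient, read FP.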
# Tau fluor cs: counter-screen for tau fibril formation inhibitors; tau K18 P301L Alexa594 fluorescence, heparin fibrillization; Potency, µM (doses to about 57.7 µM), for the others: top-dose activity change, negative = decrease; 280,000 compounds, 0.93% hits; note: nearly all actives have a fitted effect of over 55% in size
#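 Human K18 P301L tau (15 uM unlabeled plus 0.24 uM Alexa 594-labeled, final) in 100 mM sodium acetate pH 7 was mixed with compound and 20 uM heparin and incubated 6 hr at 37 C.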
# TRb-SRC2 inh: TRbeta-SRC2 interaction inhibition. P10828. TRbeta-SRC2 peptide binding, fluorescence polarization; receptor liganded with 1 µM T3. Potency, µM (series often up to 106 µM), inactives show at the top dose activity change, negative = inhibition, actives largely listed as inhibitors. 280,000 compounds, 0.065% hits. AID 1469;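 note: plate controls were bound peptide for no effect and peptide without receptor for full effect; nearly all actives have a fitted effect of over 50% in size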
#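 Binding of a 20-amino-acid Texas Red SRC2 peptide (20 nM) to TRb ligand-binding domain (0.6 uM) with agonist T3 at 1 uM was followed by fluorescence polarization after a 5 hr room-temperature incubation.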
# Tau fibril ThT: tau fibrillization inhibition (ThT binding); P10636; Potency, µM (titrated, usually from 57.4 µM), for inactives: at the top dose activity, negative = inhibition, actives largely listed as inhibitors; recombinant tau K18 P301L, heparin-induced fibrillization, ThT fluorescence; 270,000 compounds, 2.1% hits; note: nearly all actives have a fitted effect of over 55% in size
#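 Using a mix of unlabeled (15 uM) and Alexa 594-labeled (0.24 uM) tau K18 P301L, heparin-triggered fibrillization over 6 hr at 37 C was scored by ThT fluorescence.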
# * marks the source's active call; other numbers are inactive results; ? = inconclusive; nt = no result given; ! = repeats disagree; [ ] = dose if it differs, or a comment. Unless noted, calls come from the whole dose curve; as a rule, active = well fitted curve in the direction sought with a large enough effect; inconclusive = small, poorly fitted or top-dose-only effect, or another doubt; inactive = no such curve, though single readings can be large; an effect the other way counts as inactive or inconclusive. Unless noted, % is set by controls: 0 for no effect and ±100 for the full control effect; potency is the fitted concentration of half-maximal effect.
SMILES,TexasRed fluor,Tau fibril FP,Tau fluor cs,TRb-SRC2 inh,Tau fibril ThT
O=C(NCCSc1c(-c2ccc(F)cc2)[nH]c2ccccc12)c1ccc(S(=O)(=O)N2CCOCC2)cc1,-1%,-5%,4.5µM*[quencher],4%,-1%
CN(C)c1ccc(/C=C/c2cc[n+](C)c3ccccc23)cc1,3%,6%,13%,2%,16%
COc1cc(C(=O)NCCSc2c(-c3ccccc3)[nH]c3ccccc23)cc(OC)c1OC,-4%,-2%,8.9µM*[quencher],-5%,-9%
COCCCOc1ccnc(CS(=O)c2nc3ccccc3[nH]2)c1C (configuration not stated),-2%,?,-25%,-1%,10µM*
CN(C)[C@@H]1C(=O)C(C(N)=O)=C(O)[C@@]2(O)C(=O)C3=C(O)c4c(O)cccc4[C@@](C)(O)[C@H]3[C@H](O)[C@@H]12,16µM*![quencher],11µM*,?,?,6.3µM*
CN(C)C1C(=O)C(C(N)=O)=C(O)[C@@]2(O)C(=O)C3=C(O)c4c(O)cccc4[C@](C)(O)C3C(O)C12 (some centres not stated),-17%,?,?,4%,?
N=C1c2ccccc2CN1NC(=O)c1ccc(F)cc1,-4%,0%,10%,-3%,0%
CN(C)C1C(=O)C(C(N)=O)C(=O)C2(O)C(=O)C3C(=O)c4c(O)cccc4C(C)(O)C3C(O)C12 (configuration not stated),28µM*[quencher],20µM*,?,18%,4.5µM*
Cc1[nH]n(-c2ccccc2)c(=O)c1C(c1cccc([N+](=O)[O-])c1O)c1c(C)[nH]n(-c2ccccc2)c1=O,2%,-9%,?,1%,7.9µM*
Cc1ccc(-n2c(O)c(/C=C/C=Nc3ccccc3)c(=O)[nH]c2=O)cc1,-1%,6%,-9%,-3%,-8%
NC(Cc1cc(O)c(O)cc1O)C(=O)O (configuration not stated),11µM*[quencher],?,?,13%,14µM*
C/C(=N\NP(=S)(c1ccccc1)c1ccccc1)c1ccc(O)cc1O,-1%,-3%,32µM*[quencher],5%,?
COc1cc(C(c2c(C)[nH]n(-c3ccccc3)c2=O)c2c(C)[nH]n(-c3ccccc3)c2=O)cc(OC)c1OC,-2%,-2%,-20%,-6%,?
COC(=O)N(OC)c1ccccc1COc1ccn(-c2ccc(Cl)cc2)n1,2%[201 µM],nt,nt,-5%[201 µM],nt
CCn1nc(-c2cccs2)nc2c(=O)n(C)c(=O)nc1-2,-6%,?,-22%,?,18µM*
CCCOP(=O)(OCCC)C(NC(=O)c1cc(OC)c(OC)c(OC)c1)c1ccccc1 (configuration not stated),-1%,-2%,-5%,-2%,-7%
COCc1cnc(C2=NC(C)(C(C)C)C(=O)N2)c(C(=O)O)c1 (configuration not stated),-1%[201 µM],nt,nt,1%[201 µM],nt
CON(C)C(=O)Nc1ccc(Cl)c(Cl)c1,-2%[201 µM],nt,nt,0%[201 µM],nt
O=C(O)C1(O)c2ccccc2-c2ccc(Cl)cc21 (configuration not stated),2%[201 µM],nt,nt,6%[201 µM],nt
CC(=O)NC1N=C(C)N(c2ccccc2)C1=O (configuration not stated),1%,?,?,32µM*,?
Cc1ccc(N/N=C/c2c(O)n(-c3ccccc3)c(=O)[nH]c2=O)cc1,-4%,?,?,-8%,16µM*
ClC1=C(Cl)[C@@]2(Cl)[C@H]3C[C@@H](Cl)[C@H](Cl)[C@H]3[C@@]1(Cl)C2(Cl)Cl,-2%[201 µM],nt,nt,-7%[201 µM],nt
CN(C)c1ccc(/C=C/C=C/c2sc3ccccc3[n+]2C)cc1,29%,?,?,-9%,6.3µM*
CCOP(=S)(OCC)OC(Cl)C(Cl)(Cl)Cl (configuration not stated),-3%[201 µM],nt,nt,-5%[201 µM],nt
Cc1cc(OC(=O)N(C)C)n(-c2ccccc2)n1,-1%,2%,-3%,1%,-6%
O=c1c(O)c(-c2ccc(O)c(O)c2)oc2c(O)c(O)cc(O)c12,-2%,7.9µM*,?,4%,3.5µM*
COc1cc(Cl)c(OC)cc1Cl,-1%[201 µM],nt,nt,0%[201 µM],nt
